A short description of test [1]: CCTE_Deisenroth_5AR_NBTE_acceptor: CCTE's 5alpha-reductase NanoBRET Target Engagement Assay - Autofluorescence Screen, Deisenroth Lab (AID 2284321).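 Also: compound fluorescence in the acceptor channel under 460 nm excitation flags autofluorescence artifacts.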 The conditions noted are these: actives raise or lower the signal. The method in brief:
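Acceptor-channel fluorescence flags artifacts, with excitation fixed at 460 nm. Nominal 100 uM chemical samples were read in triplicate runs, and signal changes were fitted in both directions relative to DMSO.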

In test [2] the target is human Matrix Metalloproteinase-9 (MMP9), MMP9 (gene 4318) (UniProt P14780). Put plainly: NVS_ENZ_hMMP9: NovaScreen (NVS) Enzymatic Assay for human Matrix Metalloproteinase-9 (MMP9) (AID 2283190; active = hit-call score of the fitted dose curve at least 0.9, where 1 is the maximum;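 also: cell-free recombinant MMP9 protease activity read by fluorescent substrate signal; active means inhibition seen as loss of fluorescence signal versus DMSO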). The method in brief:
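Cell-free recombinant MMP9 enzyme activity measured by fluorescence intensity 1 h after dosing. Primary screen in duplicate at 25 uM, actives followed in concentration series; loss of signal relative to DMSO.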

The nature of test [3]: CCTE_Shafer_MEA_acute_spike_number: CCTE's Neural Acute Assay for Total Number of Spikes, Shafer Lab (AID 2284008). The method in brief:
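Total spike count from 40 min recordings before and during compound exposure (0.03-40 uM), given as per-well percent change. Cortical cultures from rat, DIV 13 or 15, 37 C; adaptive detection threshold 8x rms noise.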

The nature of test [4]: CCTE_Shafer_MEA_acute_firing_rate_mean: CCTE's Neural Acute Assay for Mean Firing Rate, Shafer Lab (AID 2284009).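 Also: analyzed for loss of signal so actives lower firing rate relative to DMSO.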 The method in brief:
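Percent change in well-mean firing rate was derived from extracellular spikes detected at 8x rms noise (300-5000 Hz band-pass) before and after a 40-min compound exposure. Cultures were primary rat cortical neurons, tested at 0.03-40 uM.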

Test [5] can be described thus: CCTE_Shafer_MEA_acute_burst_number: CCTE's Neural Acute Assay for Single-Electrode Bursts, Shafer Lab (AID 2284013). Put shortly:
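Spontaneous network activity of primary rat cortical neurons was recorded extracellularly on microelectrode arrays at 37 C, with 40-min periods before and during exposure to 0.03-40 uM compound on DIV 13 or 15.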

A short description of test [6]: CCTE_Shafer_MEA_acute_burst_duration_mean: CCTE's Neural Acute Assay for Mean Burst Duration, Shafer Lab (AID 2284014).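 Also: hits are decreases in mean burst duration relative to DMSO controls.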 The method in brief:
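Read-out is the per-well percent change in mean burst duration (first to last spike within a single-electrode burst) between 40-min recordings before and after compound. Cultures were primary rat cortical neurons on MEAs, dosed at 0.03-40 uM on DIV 13 or 15.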

The nature of test [7]: CCTE_Shafer_MEA_acute_per_burst_spike_number_mean: CCTE's Neural Acute Assay for Average Number of Spikes Per Burst, Shafer Lab (AID 2284015).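 Also: hits are decreases in mean spikes per burst versus baseline.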 The method in brief: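 Rat primary cortical neurons on 48-well MEAs (DIV 13 or 15) were treated with 0.03-40 uM compound at 37 C. Mean spikes per burst over 40 min were recorded before and after exposure and expressed as percent change from baseline, relative to DMSO.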

A short description of test [8]: CCTE_Shafer_MEA_acute_interburst_interval_mean: CCTE's Neural Acute Assay for Mean Interburst Interval, Shafer Lab (AID 2284016).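 Also: percent change of mean interburst interval versus each well's own pre-dose baseline; curves fitted for decrease in interburst interval relative to DMSO.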 Put shortly:
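Rat primary cortical neurons on 48-well MEAs at DIV 13 or 15 were exposed acutely to 0.03-40 uM. Spikes detected at 8x rms noise, 37 C. Mean interburst interval from 40 min recordings expressed as percent change from 40 min pre-treatment baseline.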

Test [9] in a line: CCTE_Shafer_MEA_acute_burst_percentage_mean: CCTE's Neural Acute Assay for Percentage of Spikes in a Burst, Shafer Lab (AID 2284017).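 Also: curve fitted for loss of signal so potency reflects decreased burst percentage.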 Put shortly: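 Primary rat cortical neurons on 48-well MEA plates, treated on DIV 13 or 15 at 0.03-40 uM. Spikes detected at 8x rms noise at 37C; percent change from 40-min baseline to 40-min post-dose recording, fitted versus DMSO.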
Test [10] has as its target sheep Cyclooxygenase-1 (Cox1), PTGS1 (gene 443551) (UniProt P05979). Put plainly: NVS_ENZ_oCOX1: NovaScreen (NVS) Enzymatic Assay for sheep Cyclooxygenase-1 (Cox1) (AID 2283239; active = hit-call score of the fitted dose curve at least 0.9, where 1 is the maximum;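 also: actives reduce cyclooxygenase activity so potencies are for inhibitors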). The method in brief: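 Colorimetric enzyme readout using sheep seminal-vesicle cyclooxygenase-1, measured 0.66 h post-dosing. Single-concentration duplicates at 25 uM first, then concentration series for actives, with DMSO as baseline and plate controls.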

Test [11] addresses human Dopamine Transporter (DAT), SLC6A3 (gene 6531) (UniProt Q01959). Put plainly: NVS_TR_hDAT: NovaScreen (NVS) Transporter Assay for human Dopamine Transporter (DAT) (AID 2283374; active = hit-call score of the fitted dose curve at least 0.9, where 1 is the maximum;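 also: activity means loss of bound radioligand signal relative to DMSO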). Put shortly:
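Test chemicals were first screened in duplicate at 25 uM, with actives retested as concentration series. Displacement of a specific radioligand from cell-free human dopamine transporter was measured after 1 h by filtration and scintillation counting.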

Test [12] in a line: CEETOX_H295R_ESTRADIOL: CeeTox H295R High-throughput Steroidogenesis Assay for Estradiol (AID 2283440).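 Also: estradiol secreted into medium quantified by LC-MS/MS after dansyl derivatisation.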 As to conditions: actives raise or lower the signal. Put shortly: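 Estradiol in spent medium measured by LC-MS/MS after dansyl chloride derivatisation. Forskolin-primed (10 uM, 48 h) human adrenal H295R cells received test chemical 48 h at 0.1% DMSO; concentrations lowered until MTT viability >/=70%.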

A short description of test [13]: CEETOX_H295R_ESTRONE: CeeTox H295R High-throughput Steroidogenesis Assay for Estrone (AID 2283441).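 Also: estrone secreted into medium measured by LC-MS/MS after dansyl derivatization.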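 As to AC50: human adrenal H295R cells prestimulated with forskolin for two days.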 As to conditions: actives raise or lower the signal. Put shortly: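 H295R cells; 48 h forskolin (10 uM) prestimulation; 48 h compound exposure, 0.1% DMSO final. Medium estrone: MTBE extraction, dansyl derivatization, HPLC-MS/MS. Bidirectional fit vs DMSO.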
Test [14] deals with human Phosphoinositide 3-kinase alpha (PI3Ka), PIK3CA (gene 5290) (UniProt P42336). Put plainly: NVS_ENZ_hPI3Ka: NovaScreen (NVS) Enzymatic Assay for human Phosphoinositide 3-kinase alpha (PI3Ka) (AID 2283196; active = hit-call score of the fitted dose curve at least 0.9, where 1 is the maximum). The method in brief:
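Recombinant human PI3Kα with fluorescent substrate, 1 h, product separated by electrophoretic mobility shift; 25 uM duplicate screen, hits (e.g., 30% inhibition) retested singly up to 50 uM; loss of signal vs DMSO.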

Test [15] deals with human Caspase 5 (CASP5), CASP5 (gene 838) (UniProt P51878). Put plainly: NVS_ENZ_hCASP5: NovaScreen (NVS) Enzymatic Assay for human Caspase 5 (CASP5) (AID 2283137; active = hit-call score of the fitted dose curve at least 0.9, where 1 is the maximum). Put shortly:
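Recombinant E. coli-expressed human caspase 5 in a cell-free enzyme assay; fluorescence intensity read 2 hours after chemical dosing. Single-concentration duplicate screen at 25 uM, then concentration-response up to 50 uM for hits; DMSO negative control.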

The target in test [16] is Estrogen receptor (Homo sapiens) (UniProt P03372). Put plainly: NVS_NR_hER: NovaScreen (NVS) Nuclear Receptor Binding Assay for human Estrogen Receptor (ER) (AID 2283348; active = hit-call score of the fitted dose curve at least 0.9, where 1 is the maximum). The method in brief: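 Scintillation signal from bound radioligand was measured 18 hours after chemical addition to cell-free MCF7 protein extracts, with DMSO as baseline. Activity was scored as signal loss; compounds ran first at 25 uM in duplicate.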

Test [17] is described as follows: CCTE_Shafer_MEA_dev_per_network_spike_spike_number_mean: CCTE's Neural Network Formation Assay for Mean Number of Spikes in a Network Spike, Shafer Lab (AID 2284053). The method in brief: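 Primary rat cortical neurons on 48-well, 16-electrode MEA plates were exposed from plating to DIV 12, with dosing renewed on DIV 5 and 9. Spikes per network spike (0.05 s peak window) were recorded on DIV 5, 7, 9 and 12 and collapsed as trapezoidal AUC versus DMSO.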

Test [18] in a line: CCTE_Shafer_MEA_dev_per_network_spike_spike_percent: CCTE's Neural Network Formation Assay for Percent of Spikes in a Network Spike, Shafer Lab (AID 2284054). The method in brief:
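Rat primary cortical cultures, 1.5 x 10^5 cells/well on MEA. Continuous compound exposure d0–12, medium/compound renewed DIV 5, 9. Network-spike spike % (0.05 s peak window), AUC over 4 recordings, DMSO baseline.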

The nature of test [19]: CCTE_Shafer_MEA_dev_mutual_information_norm: CCTE's Neural Network Formation Assay for Mutual Information Normalization, Shafer Lab (AID 2284091). Put shortly:
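Developing rat cortical networks on 16-electrode MEA wells are treated throughout formation (DIV 0–12). Shared electrode information is recorded four times, converted to area-under-curve, and fitted for decreases against DMSO vehicle.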

Test [20] is described as follows: TAMU_PeakParms_SingleDonor1434_Chronotropy: Texas A&M University (TAMU) 1.5-hr Human Induced Pluripotent Stem Cell (iPSC)-derived Cardiomyocytes Calcium (Ca+2) Flux Assay for Cardiotoxicity: Chronotropy (changes in peak frequency) (AID 2284217). The conditions noted are these: actives raise or lower the signal. Put shortly: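 iPSC-derived cardiomyocytes (single donor 1434) dosed at 0.2, 1, 10 and 100 uM in 0.5% DMSO for 1.5 h at 37C; Ca2+ dye fluorescence gave average beat frequency. Zero-beat points removed; bidirectional fit versus DMSO, POD as EC05.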

One may read the AC50 as the concentration giving half of the maximal activity seen.

Results filed as inconclusive are left out. Activity calls are given as the source filed them. The calls were made as follows, unless noted: active = hit-call score of the fitted dose curve at least 0.9, where 1 is the maximum; inactive = score below 0.9.

human Caspase 5 (CASP5), CASP5 (gene 838), sequence (P51878 whole entry, looked up): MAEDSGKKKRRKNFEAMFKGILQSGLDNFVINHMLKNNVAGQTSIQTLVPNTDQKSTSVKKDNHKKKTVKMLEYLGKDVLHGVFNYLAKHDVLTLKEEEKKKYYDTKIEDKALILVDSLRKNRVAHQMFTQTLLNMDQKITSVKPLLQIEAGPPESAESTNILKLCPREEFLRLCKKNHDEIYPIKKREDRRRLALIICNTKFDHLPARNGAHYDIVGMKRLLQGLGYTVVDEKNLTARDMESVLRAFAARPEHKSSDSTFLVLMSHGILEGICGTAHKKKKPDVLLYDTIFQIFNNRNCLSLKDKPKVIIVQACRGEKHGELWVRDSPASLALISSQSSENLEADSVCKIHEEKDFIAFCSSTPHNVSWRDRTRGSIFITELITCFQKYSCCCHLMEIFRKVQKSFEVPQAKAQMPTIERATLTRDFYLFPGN
human Matrix Metalloproteinase-9 (MMP9), MMP9 (gene 4318), sequence (P14780 whole entry, looked up): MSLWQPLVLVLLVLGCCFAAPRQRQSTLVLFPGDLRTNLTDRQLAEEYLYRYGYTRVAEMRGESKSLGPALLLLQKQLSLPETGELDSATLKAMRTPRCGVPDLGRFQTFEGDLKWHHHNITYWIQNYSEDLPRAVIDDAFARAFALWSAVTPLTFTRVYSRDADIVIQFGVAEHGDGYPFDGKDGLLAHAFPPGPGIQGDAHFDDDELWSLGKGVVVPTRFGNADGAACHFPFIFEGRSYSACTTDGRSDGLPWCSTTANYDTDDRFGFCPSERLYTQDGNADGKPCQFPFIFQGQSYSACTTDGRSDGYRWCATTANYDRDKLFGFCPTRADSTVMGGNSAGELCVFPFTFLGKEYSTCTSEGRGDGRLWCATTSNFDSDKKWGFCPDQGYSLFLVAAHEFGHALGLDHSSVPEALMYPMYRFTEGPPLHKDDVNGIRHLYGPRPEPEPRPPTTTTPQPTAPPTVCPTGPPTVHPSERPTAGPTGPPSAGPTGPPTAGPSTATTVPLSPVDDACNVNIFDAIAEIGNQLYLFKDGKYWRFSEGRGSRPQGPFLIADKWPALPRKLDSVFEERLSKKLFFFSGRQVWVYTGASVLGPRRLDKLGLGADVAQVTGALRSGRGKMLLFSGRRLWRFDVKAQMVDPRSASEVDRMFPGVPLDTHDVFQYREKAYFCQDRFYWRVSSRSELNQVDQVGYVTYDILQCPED
sheep Cyclooxygenase-1 (Cox1), PTGS1 (gene 443551), sequence (P05979 whole entry, looked up): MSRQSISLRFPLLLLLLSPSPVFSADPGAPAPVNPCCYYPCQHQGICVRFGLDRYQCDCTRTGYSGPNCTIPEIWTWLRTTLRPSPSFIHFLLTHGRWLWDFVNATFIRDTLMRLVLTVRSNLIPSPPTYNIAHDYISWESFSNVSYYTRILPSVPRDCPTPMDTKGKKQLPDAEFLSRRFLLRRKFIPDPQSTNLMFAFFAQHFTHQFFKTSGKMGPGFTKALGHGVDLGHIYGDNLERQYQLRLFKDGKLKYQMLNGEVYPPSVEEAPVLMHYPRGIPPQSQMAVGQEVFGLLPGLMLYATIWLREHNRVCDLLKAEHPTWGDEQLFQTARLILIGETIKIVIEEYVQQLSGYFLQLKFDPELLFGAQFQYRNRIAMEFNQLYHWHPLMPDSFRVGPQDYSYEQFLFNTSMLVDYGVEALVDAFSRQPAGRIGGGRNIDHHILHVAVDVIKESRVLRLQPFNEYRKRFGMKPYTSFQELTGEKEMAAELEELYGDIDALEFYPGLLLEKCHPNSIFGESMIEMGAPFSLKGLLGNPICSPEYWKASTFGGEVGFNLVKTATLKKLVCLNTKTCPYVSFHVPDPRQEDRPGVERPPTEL
human Dopamine Transporter (DAT), SLC6A3 (gene 6531), sequence (Q01959 whole entry, looked up): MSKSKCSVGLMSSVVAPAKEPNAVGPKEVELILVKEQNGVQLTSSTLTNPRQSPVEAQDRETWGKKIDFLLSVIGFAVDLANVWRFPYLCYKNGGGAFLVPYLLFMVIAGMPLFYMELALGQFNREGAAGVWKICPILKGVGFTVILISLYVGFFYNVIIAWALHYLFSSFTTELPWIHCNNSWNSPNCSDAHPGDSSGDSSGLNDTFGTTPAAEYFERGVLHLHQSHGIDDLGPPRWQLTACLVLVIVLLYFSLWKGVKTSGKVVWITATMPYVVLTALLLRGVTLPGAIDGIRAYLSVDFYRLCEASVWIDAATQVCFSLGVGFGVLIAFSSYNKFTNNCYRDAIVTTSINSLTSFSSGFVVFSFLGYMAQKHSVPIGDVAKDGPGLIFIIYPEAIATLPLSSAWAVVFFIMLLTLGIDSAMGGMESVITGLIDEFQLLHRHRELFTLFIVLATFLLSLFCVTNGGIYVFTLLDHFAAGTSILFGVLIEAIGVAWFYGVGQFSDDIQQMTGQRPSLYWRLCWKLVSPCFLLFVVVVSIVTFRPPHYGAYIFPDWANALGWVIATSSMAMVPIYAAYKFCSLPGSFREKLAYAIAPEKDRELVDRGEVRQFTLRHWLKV
Estrogen receptor (Homo sapiens), sequence (P03372 whole entry, looked up): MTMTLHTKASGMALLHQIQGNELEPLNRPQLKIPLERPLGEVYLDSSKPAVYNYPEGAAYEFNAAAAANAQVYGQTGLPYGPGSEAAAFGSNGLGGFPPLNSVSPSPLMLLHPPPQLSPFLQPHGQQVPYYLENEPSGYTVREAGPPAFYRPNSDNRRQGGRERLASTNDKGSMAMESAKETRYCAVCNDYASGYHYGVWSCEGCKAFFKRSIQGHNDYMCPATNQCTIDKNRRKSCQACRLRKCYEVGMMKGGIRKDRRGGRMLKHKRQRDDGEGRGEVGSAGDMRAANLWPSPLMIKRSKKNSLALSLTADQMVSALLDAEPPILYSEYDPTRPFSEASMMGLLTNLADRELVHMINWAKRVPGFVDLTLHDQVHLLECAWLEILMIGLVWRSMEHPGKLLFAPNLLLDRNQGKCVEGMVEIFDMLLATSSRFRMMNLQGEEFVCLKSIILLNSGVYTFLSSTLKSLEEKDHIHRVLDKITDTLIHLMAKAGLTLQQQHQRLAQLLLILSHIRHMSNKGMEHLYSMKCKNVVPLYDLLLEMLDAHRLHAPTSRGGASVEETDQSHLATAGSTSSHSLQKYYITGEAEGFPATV
human Phosphoinositide 3-kinase alpha (PI3Ka), PIK3CA (gene 5290), sequence (P42336 whole entry, looked up): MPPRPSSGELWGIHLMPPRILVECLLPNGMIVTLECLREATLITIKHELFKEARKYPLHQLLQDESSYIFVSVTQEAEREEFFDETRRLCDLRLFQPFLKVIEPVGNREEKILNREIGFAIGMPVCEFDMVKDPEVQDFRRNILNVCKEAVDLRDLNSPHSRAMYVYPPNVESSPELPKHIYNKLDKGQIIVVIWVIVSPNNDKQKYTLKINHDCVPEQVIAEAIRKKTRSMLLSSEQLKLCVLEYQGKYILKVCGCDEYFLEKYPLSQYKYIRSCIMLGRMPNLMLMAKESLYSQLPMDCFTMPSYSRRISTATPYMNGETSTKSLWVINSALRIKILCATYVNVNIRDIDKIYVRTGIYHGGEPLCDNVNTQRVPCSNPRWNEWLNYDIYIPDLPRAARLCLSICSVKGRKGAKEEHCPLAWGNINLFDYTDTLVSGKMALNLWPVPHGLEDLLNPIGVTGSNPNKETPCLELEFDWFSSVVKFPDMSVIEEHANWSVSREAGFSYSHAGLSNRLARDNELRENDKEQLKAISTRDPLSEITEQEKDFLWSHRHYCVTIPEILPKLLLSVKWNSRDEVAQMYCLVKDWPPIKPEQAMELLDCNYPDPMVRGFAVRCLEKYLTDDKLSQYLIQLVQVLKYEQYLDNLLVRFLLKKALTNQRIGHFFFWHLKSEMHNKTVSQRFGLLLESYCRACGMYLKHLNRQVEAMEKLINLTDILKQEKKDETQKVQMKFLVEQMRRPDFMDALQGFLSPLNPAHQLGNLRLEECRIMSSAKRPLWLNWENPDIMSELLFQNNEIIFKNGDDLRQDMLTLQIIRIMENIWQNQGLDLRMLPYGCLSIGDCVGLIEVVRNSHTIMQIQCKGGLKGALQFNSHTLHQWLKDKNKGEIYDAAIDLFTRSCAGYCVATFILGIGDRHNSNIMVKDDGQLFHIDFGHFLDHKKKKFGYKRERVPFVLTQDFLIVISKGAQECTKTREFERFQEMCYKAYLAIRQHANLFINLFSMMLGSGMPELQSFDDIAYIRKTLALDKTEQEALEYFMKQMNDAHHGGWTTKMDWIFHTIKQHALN

`Oc1cc(Cl)ccc1Cl`: the molecule was classed as inactive in test [1].
On to `CCC[N+](=O)[O-]`, for which, in test [2], the half-maximal activity concentration (AC50) is 6.06 µM (active).
With `COc1ccc(CO)cc1`, the outcome in [3], in test [4], in test [5], in [6] and in test [8] was inactive. For the same molecule, the AC50 in test [7] is 3.71 µM (active); in test [9], 3.79 µM (active).
Turning to `S=c1[nH]c2ccccc2[nH]1`, the concentration at half-maximal activity (AC50) in [10] is 0.984 µM (active).
On to `Clc1ccc(-c2ccccc2)cc1`, for which, in test [11], the result was inactive.
Turning to `CN(C)CCC#N`, the AC50 in [2] is 9.19 µM (active).
In the case of `N#Cc1cccc(C#N)c1`, the results for the AC50 in test [2] and in [10] were 7.24 µM (active) and 29.2 µM (active), respectively.
Regarding `O=P1(NCCCl)OCCCN1CCCl` (centres undefined), the molecule was classed as inactive in [10].
For `CC(=O)c1cc2c(cc1C)C(C)(C)C(C)CC2(C)C` (centres undefined), in test [1], the outcome was inactive.
Regarding `CC(C)(C)C(=O)CCl`, in test [10], the call was inactive.
On to `c1ccc(Nc2ccc3ccccc3c2)cc1`, for which the outcome in [10], in [12] and in test [13] was inactive. The AC50 in [11] was 13 µM (active).
On to `CCOP(=O)(OCC)OCC`, for which the AC50 in [2] was 5.9 µM (active).
In the case of `COC(C)(C)CCC[C@H](C)C/C=C/C(C)=C/C(=O)OC(C)C`, the molecule was called inactive in test [14].
In the case of `Cc1cc(C)c(C2=C(OC(=O)CC(C)(C)C)C3(CCCC3)OC2=O)c(C)c1`, the outcome in [12] was inactive. Further, the AC50 in [13] is 20.7 µM (active).
For the molecule `Nc1ccc(-c2ccc(N)c(N)c2)cc1N`, the AC50 in test [15] was 5.41 µM (active). Also, the result in test [14] was inactive.
For the molecule `c1cc(OCC2CO2)ccc1Cc1ccc(OCC2CO2)cc1` (centres undefined), the call in [16] was inactive.
On to `CC(C)CCCCCCCOP(=O)(Oc1ccccc1)Oc1ccccc1`, for which the result in test [17], in test [18], in test [19] and in test [20] was inactive.
With `CNC(=N[N+](=O)[O-])NCC1CCOC1` (centres undefined), the result in test [17], in test [18] and in test [19] was inactive.
With `O=C1C=CC(=O)C=C1`, the figures for the AC50 in [15], in [11] and in [20] were 28.9 µM (active), 13.9 µM (active) and 50 µM (active), respectively.
As for `CC1OC(C)OC(C)O1` (centres undefined), in test [15], the molecule was called inactive.
As for `COc1cc(OC)c(OC)cc1C=O`, the result in test [16] was inactive.
In the case of `O=[N+]([O-])C=Cc1ccccc1`, the AC50 in [11] is 25 µM (active).
Regarding `CCCCOP(=O)(O)OCCCC`, in test [16], the result was inactive.
For the molecule `CC(C)c1ccc(O)cc1`, the call in test [1] was inactive.
`CC=Cc1ccc2c(c1)OCO2`: the AC50 in test [2] was 5.42 µM (active).

The values above are taken from PubChem BioAssay (EPA / NIEHS).
